# From PubChem BioAssay
# Unmarked numbers belong to inactive results. The rule behind the calls is not given here.
# Tested on: Aerobactin synthetase IucA (Klebsiella pneumoniae hvKP1)
# Assay: IucA enzyme inhibition, primary screen, biochemical, Spectrum library (AID 1346200);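 note: 100% = wells without compound and 0% = wells lacking enzyme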
# Settings: malachite green pyrophosphate, A620, at 8 µM, hits give low values
row,Structure (SMILES),activity remaining [%]
1,CC1(C)CCCC2(C)C3C1[C@@H](O)C2(C)C[C@H]3O (stereo not given in full),105
2,O=c1[nH]c(=O)n(C2C[C@H](O)[C@@H](CO)O2)cc1C(F)(F)F (stereo not given in full),108
3,CC1(C)C2C[C@@H](O)[C@]3(C)C(CC[C@@]4(C)[C@H](c5ccoc5)OC(=O)C5OC543)[C@@]2(C)C(=O)C[C@H]1O (stereo not given in full),108
4,COc1cccc2c1CCC1CC(=O)CC[C@]21C (stereo not given in full),119
5,CC(C)(O)[C@@H]1Cc2cc3ccc(=O)oc3cc2O1,113
6,CC1(C)Oc2ccc3ccc(=O)oc3c2CC1O (stereo not given),88.1
7,COC(=O)C1=CO[C@@H](O[C@@H]2O[C@H](CO)[C@@H](O)[C@H](O)[C@H]2O)[C@@H]2[C@@H](C)CC(=O)[C@]12O,109
8,COC(=O)C[C@H]1C(C)(C)C(=O)[C@@H]2CC3=C(CC[C@]4(C)C3=CC(=O)O[C@H]4c3ccoc3)C1(C)C2=O,121
9,COc1c(O)cc2c(c1O)[C@H]1O[C@H](CO)[C@@H](O)[C@H](O)[C@@H]1OC2=O,112
10,CC(C)CCCC(C)[C@H]1CCC2C3CC=C4CC(=O)CC[C@]4(C)C3CC[C@@]21C (stereo not given in full),113
11,CC(C)(C)NCC(O)COc1cccc2c1CCCC2=O (stereo not given),91.1
12,Nc1ccc(C(=O)O)cc1,124
13,CC(=O)OCC(COC(C)=O)OC(C)=O,126
14,COc1ccc([C@H]2COc3c(ccc(O)c3OC)C2)c(OC)c1O,89.5
15,C[C@@H]1CC[C@@]2(OC1)OC1CC3C4CC=C5C[C@@H](O)CC[C@]5(C)C4CC[C@]3(C)C1[C@@H]2C (stereo not given in full),104
